# Measured values from PubChem BioAssay (EPA / NIEHS).
# Activity calls are given as the source filed them. The calls were made as follows: active = hit-call score of the fitted dose curve at least 0.9, where 1 is the maximum; inactive = score below 0.9.
# Experiments:
# Conditions in all cases: mRNA level, 48 h; actives raise or lower the signal
# [1] = read-out: Tumor necrosis factor receptor superfamily member 6 (Homo sapiens) (UniProt P25445); assay: LTEA_HepaRG_FAS: Life Technologies and Expression Analysis (LTEA) Assay for Fas cell surface death receptor (FAS) using HepaRG (AID 2283447)
# Summary of the method: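 Differentiated human HepaRG cells, pre-cultured 48 h, were exposed in duplicate for 48 h to 8-point half-log concentrations (top 100 uM, 0.5% DMSO) in serum-free induction medium; FAS mRNA measured by qRT-PCR, normalized to ACTB/GAPDH/POLR2A, bidirectional fit versus DMSO.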
# [2] = read-out: Fatty acid synthase (Homo sapiens) (UniProt P49327); assay: LTEA_HepaRG_FASN: Life Technologies and Expression Analysis (LTEA) Assay for Fatty Acid Synthase (FASN) using HepaRG (AID 2283448)
# Summary of the method: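 FASN expression changes, up or down relative to 0.5% DMSO, were measured by qRT-PCR in human HepaRG cells after 48 h treatment with chemicals at eight concentrations (half-log steps from 100 uM).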
# [3] = read-out: Cyclin D2 (CCND2), CCND2 (gene 894); assay: LTEA_HepaRG_CCND2: Life Technologies and Expression Analysis (LTEA) Assay for Cyclin D2 (CCND2) using HepaRG (AID 2283449);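 also: CCND2 transcript measured by TaqMan qRT-PCR and normalised to three housekeeping genes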
# Summary of the method: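 Differentiated human HepaRG cells were exposed for 48 h in serum-free induction medium to eight half-log concentrations topping at 100 uM (0.5% DMSO vehicle). CCND2 mRNA was quantified by TaqMan qRT-PCR, normalised to ACTB, GAPDH and POLR2A, and fitted bidirectionally against DMSO.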
# [4] = read-out: Cyclin Dependent Kinase Inhibitor 1A (CDKN1A), CDKN1A (gene 1026); assay: LTEA_HepaRG_CDKN1A: Life Technologies and Expression Analysis (LTEA) Assay for Cyclin Dependent Kinase Inhibitor 1A (CDKN1A) using HepaRG (AID 2283450)
# Summary of the method: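 Differentiated human HepaRG cells, pre-cultured 48 h, were exposed in duplicate for 48 h in serum-free induction medium to eight half-log concentrations up to 100 uM (0.5% DMSO). CDKN1A mRNA was measured by qRT-PCR, normalized to ACTB/GAPDH/POLR2A, bidirectionally fitted versus DMSO.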
# [5] = read-out: Cyclin D1 (CCND1), CCND1 (gene 595); assay: LTEA_HepaRG_CCND1: Life Technologies and Expression Analysis (LTEA) Assay for Cyclin D1 (CCND1) using HepaRG (AID 2283451);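 as to AC50: TaqMan qRT-PCR transcript level normalised to ACTB GAPDH and POLR2A housekeeping genes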
# Summary of the method: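 Differentiated human HepaRG cells in serum-free induction medium were exposed 48 h to eight half-log concentrations up to 100 uM in 0.5% DMSO; mRNA quantified by TaqMan qRT-PCR, normalized to ACTB, GAPDH, POLR2A, fitted bidirectionally versus DMSO.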
# [6] = read-out: catalase (CAT), CAT (gene 847); assay: LTEA_HepaRG_CAT: Life Technologies and Expression Analysis (LTEA) Assay for catalase (CAT) using HepaRG (AID 2283452);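 as to AC50: TaqMan qRT-PCR signal normalized to ACTB GAPDH and POLR2A housekeeping genes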
# Summary of the method: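 Differentiated HepaRG cells in serum-free induction medium were dosed 48 h in duplicate, eight half-log concentrations from 100 uM in 0.5% DMSO. Transcript measured by TaqMan qRT-PCR, normalised to ACTB/GAPDH/POLR2A, fitted bidirectionally against DMSO.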
# [7] = read-out: flavin-containing dimethylaniline monooxygenases 3 (FMO3), FMO3 (gene 2328); assay: LTEA_HepaRG_FMO3: Life Technologies and Expression Analysis (LTEA) Assay for flavin-containing dimethylaniline monooxygenases 3 (FMO3) using HepaRG (AID 2283453)
# Summary of the method: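 Differentiated HepaRG cells in serum-free induction medium, exposed 48 h in duplicate to 8 half-log concentrations up to 100 uM in 0.5% DMSO. FMO3 mRNA by qRT-PCR, normalized to ACTB, GAPDH, POLR2A; bidirectional fit vs DMSO.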
# [8] = read-out: CFLAR gene, CFLAR (gene 8837); assay: LTEA_HepaRG_CFLAR: Life Technologies and Expression Analysis (LTEA) Assay for CFLAR gene using HepaRG (AID 2283455)
# Summary of the method: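 HepaRG cells were plated for 48 h, switched to serum-free induction medium, then exposed in duplicate for 48 h to 8 concentrations (top 100 uM, half-log steps, 0.5% DMSO). CFLAR mRNA was measured by qRT-PCR, normalized to ACTB, GAPDH and POLR2A.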
# [9] = read-out: Forkhead box O1 (FOXO1), FOXO1 (gene 2308); assay: LTEA_HepaRG_FOXO1: Life Technologies and Expression Analysis (LTEA) Assay for Forkhead box O1 (FOXO1) using HepaRG (AID 2283456)
# Summary of the method: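 Differentiated human HepaRG cells in serum-free induction medium were exposed in duplicate for 48 h to eight half-log concentrations (top 100 uM, 0.5% DMSO). FOXO1 mRNA was measured by TaqMan qRT-PCR, normalised to ACTB, GAPDH and POLR2A, and fitted bidirectionally against DMSO.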
# [10] = read-out: growth arrest and DNA damage 45 (GADD45A), GADD45A (gene 1647); assay: LTEA_HepaRG_GADD45A: Life Technologies and Expression Analysis (LTEA) Assay for growth arrest and DNA damage 45 (GADD45A) using HepaRG (AID 2283458)
# Summary of the method: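 Cells plated and cultured 48 h, switched to serum-free induction medium, then dosed for 48 h (100 uM top, half-log dilutions, 0.5% DMSO). RNA was isolated and transcript measured by Fluidigm qRT-PCR.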
# [11] = read-out: Forkhead box O3 (FOXO3), FOXO3 (gene 2309); assay: LTEA_HepaRG_FOXO3: Life Technologies and Expression Analysis (LTEA) Assay for Forkhead box O3 (FOXO3) using HepaRG (AID 2283459)
# Summary of the method: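 Differentiated human HepaRG cells in serum-free induction medium were exposed in duplicate for 48 h to eight half-log concentrations up to 100 uM in 0.5% DMSO. FOXO3 mRNA was quantified by qRT-PCR, normalized to ACTB, GAPDH and POLR2A, with bidirectional fitting versus DMSO.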
# [12] = read-out: ABC Transporter (ABCB1), ABCB1 (gene 5243); assay: LTEA_HepaRG_ABCB1: Life Technologies and Expression Analysis (LTEA) Assay for ABC Transporter (ABCB1) using HepaRG (AID 2283460)
# Summary of the method: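 Differentiated human HepaRG cells, plated 48 h then switched to serum-free induction medium, were exposed in duplicate to eight half-log concentrations up to 100 uM in 0.5% DMSO for 48 h. ABCB1 mRNA was measured by TaqMan qRT-PCR, normalized to ACTB/GAPDH/POLR2A.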
# [13] = read-out: ABC Transporter (ABCC3), ABCC3 (gene 8714); assay: LTEA_HepaRG_ABCC3: Life Technologies and Expression Analysis (LTEA) Assay for ABC Transporter (ABCC3) using HepaRG (AID 2283462)
# Summary of the method: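 HepaRG cells in serum-free induction medium were exposed for 48 h in duplicate to 8-point half-log concentrations topping at 100 uM in 0.5% DMSO. ABCC3 mRNA was measured by qRT-PCR normalized to ACTB, GAPDH and POLR2A, with bidirectional fitting versus DMSO.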
# [14] = read-out: ABC Transporter (ABCB11), ABCB11 (gene 8647); assay: LTEA_HepaRG_ABCB11: Life Technologies and Expression Analysis (LTEA) Assay for ABC Transporter (ABCB11) using HepaRG (AID 2283463)
# Summary of the method: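 Differentiated human HepaRG cells were exposed for 48 h in serum-free induction medium to eight half-log concentrations up to 100 uM in 0.5% DMSO. ABCB11 mRNA was quantified by qRT-PCR, normalized to ACTB, GAPDH and POLR2A, and fitted bidirectionally versus DMSO.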
# [15] = read-out: ABC Transporter (ABCC2), ABCC2 (gene 1244); assay: LTEA_HepaRG_ABCC2: Life Technologies and Expression Analysis (LTEA) Assay for ABC Transporter (ABCC2) using HepaRG (AID 2283464)
# Summary of the method: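 HepaRG cells were plated 48 h, switched to serum-free induction medium, then exposed in duplicate for 48 h to 8 concentrations (top 100 uM, half-log steps, 0.5% DMSO). ABCC2 mRNA was measured by qRT-PCR normalized to ACTB/GAPDH/POLR2A; bidirectional fitting versus DMSO.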
# [16] = read-out: Broad substrate specificity ATP-binding cassette transporter ABCG2 (Homo sapiens) (UniProt Q9UNQ0); assay: LTEA_HepaRG_ABCG2: Life Technologies and Expression Analysis (LTEA) Assay for ABC Transporter (ABCG2) using HepaRG (AID 2283465)
# Summary of the method: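 Differentiated HepaRG cells in serum-free induction medium were exposed for 48 h, in duplicate, to eight half-log concentrations up to 100 uM in 0.5% DMSO. ABCG2 mRNA was measured by TaqMan qRT-PCR, normalized to ACTB, GAPDH and POLR2A, and fitted bidirectionally versus DMSO.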
# [17] = read-out: growth arrest and DNA damage 45 (GADD45B), GADD45B (gene 4616); assay: LTEA_HepaRG_GADD45B: Life Technologies and Expression Analysis (LTEA) Assay for growth arrest and DNA damage 45 (GADD45B) using HepaRG (AID 2283461)
# Summary of the method: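 Differentiated HepaRG cells, plated 48 h then switched to serum-free induction medium, were exposed 48 h in duplicate to eight half-log concentrations from 100 uM in 0.5% DMSO; mRNA quantified by qRT-PCR, normalized to ACTB/GAPDH/POLR2A, bidirectional fit versus DMSO.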
# [18] = read-out: Cytochrome P450 (CYP1A1), CYP1A1 (gene 1543); assay: LTEA_HepaRG_CYP1A1: Life Technologies and Expression Analysis (LTEA) Assay for Cytochrome P450 (CYP1A1) using HepaRG (AID 2283454)
# Summary of the method: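 Differentiated HepaRG cells in serum-free induction medium were exposed in duplicate for 48 h to eight half-log concentrations up to 100 uM in 0.5% DMSO. CYP1A1 mRNA was quantified by TaqMan qRT-PCR, normalized to ACTB, GAPDH and POLR2A.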
# Fatty acid synthase (Homo sapiens), sequence (P49327 whole entry, looked up): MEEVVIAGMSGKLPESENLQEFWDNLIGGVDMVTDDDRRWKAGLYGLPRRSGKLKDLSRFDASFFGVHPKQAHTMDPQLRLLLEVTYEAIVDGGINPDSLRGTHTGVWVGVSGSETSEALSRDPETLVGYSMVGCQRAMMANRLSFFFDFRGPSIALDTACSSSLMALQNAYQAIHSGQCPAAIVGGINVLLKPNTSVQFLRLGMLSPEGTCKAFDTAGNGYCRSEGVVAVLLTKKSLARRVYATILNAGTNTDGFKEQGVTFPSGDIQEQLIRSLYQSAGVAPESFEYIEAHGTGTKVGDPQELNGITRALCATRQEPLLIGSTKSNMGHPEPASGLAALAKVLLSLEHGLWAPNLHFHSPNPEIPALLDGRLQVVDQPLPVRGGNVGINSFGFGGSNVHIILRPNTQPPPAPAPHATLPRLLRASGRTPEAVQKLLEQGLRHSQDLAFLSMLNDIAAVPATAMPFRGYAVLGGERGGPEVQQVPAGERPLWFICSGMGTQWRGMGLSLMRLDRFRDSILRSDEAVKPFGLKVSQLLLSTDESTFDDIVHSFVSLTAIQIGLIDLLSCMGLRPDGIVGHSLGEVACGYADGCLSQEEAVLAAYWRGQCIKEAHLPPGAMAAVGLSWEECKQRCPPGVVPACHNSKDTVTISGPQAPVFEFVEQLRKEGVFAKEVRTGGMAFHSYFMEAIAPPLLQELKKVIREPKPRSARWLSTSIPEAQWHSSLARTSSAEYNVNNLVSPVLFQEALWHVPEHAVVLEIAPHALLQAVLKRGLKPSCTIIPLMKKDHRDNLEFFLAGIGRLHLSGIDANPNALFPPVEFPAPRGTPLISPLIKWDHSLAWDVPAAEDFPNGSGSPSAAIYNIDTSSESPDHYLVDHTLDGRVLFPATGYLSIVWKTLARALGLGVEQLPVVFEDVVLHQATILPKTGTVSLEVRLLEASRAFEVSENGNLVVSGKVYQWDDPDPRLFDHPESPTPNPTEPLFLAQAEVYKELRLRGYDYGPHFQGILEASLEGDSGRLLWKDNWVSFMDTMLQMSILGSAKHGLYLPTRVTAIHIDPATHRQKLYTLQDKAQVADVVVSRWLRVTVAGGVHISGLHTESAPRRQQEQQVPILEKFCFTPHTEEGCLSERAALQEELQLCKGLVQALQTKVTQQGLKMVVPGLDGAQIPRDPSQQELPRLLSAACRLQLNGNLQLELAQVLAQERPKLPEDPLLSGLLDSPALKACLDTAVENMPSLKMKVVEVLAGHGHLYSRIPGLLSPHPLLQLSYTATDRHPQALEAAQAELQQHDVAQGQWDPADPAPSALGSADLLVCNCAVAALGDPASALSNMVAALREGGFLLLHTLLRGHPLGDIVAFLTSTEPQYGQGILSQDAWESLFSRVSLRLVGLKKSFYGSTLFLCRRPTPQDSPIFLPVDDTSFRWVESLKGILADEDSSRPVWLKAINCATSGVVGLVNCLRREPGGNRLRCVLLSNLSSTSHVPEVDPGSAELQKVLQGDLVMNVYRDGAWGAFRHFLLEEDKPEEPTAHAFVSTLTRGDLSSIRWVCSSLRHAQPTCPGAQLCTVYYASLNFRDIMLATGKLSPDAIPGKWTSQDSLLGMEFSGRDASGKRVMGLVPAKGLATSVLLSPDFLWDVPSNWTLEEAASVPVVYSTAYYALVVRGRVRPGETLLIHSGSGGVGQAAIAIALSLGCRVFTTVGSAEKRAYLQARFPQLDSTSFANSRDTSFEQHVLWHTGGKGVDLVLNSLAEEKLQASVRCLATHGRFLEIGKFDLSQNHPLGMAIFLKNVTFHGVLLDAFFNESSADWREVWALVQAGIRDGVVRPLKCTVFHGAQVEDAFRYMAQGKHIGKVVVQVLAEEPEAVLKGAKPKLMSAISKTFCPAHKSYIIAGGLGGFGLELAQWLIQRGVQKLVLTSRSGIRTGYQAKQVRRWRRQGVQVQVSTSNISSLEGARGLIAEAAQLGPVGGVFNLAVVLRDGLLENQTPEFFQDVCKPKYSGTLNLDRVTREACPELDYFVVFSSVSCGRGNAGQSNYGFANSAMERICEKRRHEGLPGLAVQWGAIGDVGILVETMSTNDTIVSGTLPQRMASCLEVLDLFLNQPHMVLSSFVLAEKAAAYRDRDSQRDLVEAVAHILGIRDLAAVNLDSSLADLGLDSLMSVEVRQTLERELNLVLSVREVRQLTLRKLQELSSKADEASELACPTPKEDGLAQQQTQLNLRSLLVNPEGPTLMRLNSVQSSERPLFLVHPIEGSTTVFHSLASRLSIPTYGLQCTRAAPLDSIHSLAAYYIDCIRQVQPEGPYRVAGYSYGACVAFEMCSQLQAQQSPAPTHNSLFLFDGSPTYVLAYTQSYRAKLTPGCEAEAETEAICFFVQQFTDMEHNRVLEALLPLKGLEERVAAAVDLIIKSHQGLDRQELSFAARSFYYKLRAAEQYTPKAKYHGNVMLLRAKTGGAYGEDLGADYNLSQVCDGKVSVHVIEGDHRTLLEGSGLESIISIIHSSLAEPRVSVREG
# Broad substrate specificity ATP-binding cassette transporter ABCG2 (Homo sapiens), sequence (Q9UNQ0 whole entry, looked up): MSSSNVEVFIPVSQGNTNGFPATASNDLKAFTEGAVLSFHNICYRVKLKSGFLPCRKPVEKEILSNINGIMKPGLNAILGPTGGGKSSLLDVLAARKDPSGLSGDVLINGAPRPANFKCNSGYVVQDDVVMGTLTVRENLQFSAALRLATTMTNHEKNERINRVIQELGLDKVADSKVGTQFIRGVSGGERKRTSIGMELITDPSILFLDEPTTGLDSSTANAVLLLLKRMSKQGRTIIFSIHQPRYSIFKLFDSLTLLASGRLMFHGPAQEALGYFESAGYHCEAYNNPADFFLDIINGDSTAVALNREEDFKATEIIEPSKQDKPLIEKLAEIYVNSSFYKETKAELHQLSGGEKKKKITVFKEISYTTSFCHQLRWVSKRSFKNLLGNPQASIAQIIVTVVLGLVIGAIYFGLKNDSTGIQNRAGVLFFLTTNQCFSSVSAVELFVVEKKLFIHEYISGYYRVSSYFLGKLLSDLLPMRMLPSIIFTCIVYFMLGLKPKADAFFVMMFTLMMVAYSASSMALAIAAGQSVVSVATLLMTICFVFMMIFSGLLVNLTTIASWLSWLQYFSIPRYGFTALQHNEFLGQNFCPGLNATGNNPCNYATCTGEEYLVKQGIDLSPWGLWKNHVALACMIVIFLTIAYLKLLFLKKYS
structure (smiles),measurement,setting,value
CCC(CC)Nc1c([N+](=O)[O-])cc(C)c(C)c1[N+](=O)[O-],outcome,[1],inactive
same,outcome,[2],inactive
same,outcome,[3],inactive
same,outcome,[4],inactive
same,outcome,[5],inactive
same,outcome,[6],inactive
same,outcome,[7],inactive
same,outcome,[8],inactive
same,outcome,[9],inactive
same,outcome,[10],inactive
same,outcome,[11],inactive
same,outcome,[12],inactive
same,outcome,[13],inactive
same,outcome,[14],inactive
same,outcome,[15],inactive
same,AC50,[16],60.6 µM (active)
CCOP(=O)(SC(C)CC)N1CCSC1=O (configuration not stated),outcome,[1],inactive
same,outcome,[2],inactive
same,outcome,[4],inactive
same,outcome,[5],inactive
same,outcome,[6],inactive
same,outcome,[7],inactive
same,outcome,[8],inactive
same,outcome,[9],inactive
same,outcome,[10],inactive
same,outcome,[11],inactive
same,outcome,[12],inactive
same,outcome,[14],inactive
same,AC50,[15],27.1 µM (active)
same,outcome,[16],inactive
Nc1c(Cl)cc([N+](=O)[O-])cc1Cl,outcome,[1],inactive
same,AC50,[2],16.9 µM (active)
same,outcome,[3],inactive
same,outcome,[4],inactive
same,AC50,[5],50 µM (active)
same,AC50,[6],41.4 µM (active)
same,AC50,[7],50 µM (active)
same,AC50,[8],17.7 µM (active)
same,outcome,[9],inactive
same,AC50,[10],78.9 µM (active)
same,AC50,[11],7.33 µM (active)
same,AC50,[12],31.1 µM (active)
same,AC50,[14],37.4 µM (active)
same,AC50,[15],84.2 µM (active)
same,AC50,[16],80.4 µM (active)
CN1COCN(Cc2cnc(Cl)s2)C1=N[N+](=O)[O-],outcome,[1],inactive
same,outcome,[2],inactive
same,outcome,[4],inactive
same,outcome,[5],inactive
same,outcome,[6],inactive
same,outcome,[7],inactive
same,outcome,[8],inactive
same,outcome,[9],inactive
same,outcome,[10],inactive
same,outcome,[11],inactive
same,outcome,[12],inactive
same,outcome,[17],inactive
same,outcome,[13],inactive
same,outcome,[14],inactive
same,outcome,[15],inactive
same,outcome,[16],inactive
CCc1cnc(C2=NC(C)(C(C)C)C(=O)N2)c(C(=O)O)c1 (configuration not stated),outcome,[1],inactive
same,outcome,[2],inactive
same,outcome,[3],inactive
same,outcome,[4],inactive
same,outcome,[5],inactive
same,outcome,[6],inactive
same,outcome,[7],inactive
same,outcome,[18],inactive
same,outcome,[8],inactive
same,outcome,[9],inactive
same,outcome,[10],inactive
same,outcome,[11],inactive
same,outcome,[12],inactive
same,outcome,[13],inactive
same,outcome,[14],inactive
same,outcome,[15],inactive
same,outcome,[16],inactive
CC(Oc1cccc(Cl)c1)C(=O)O (configuration not stated),outcome,[1],inactive
same,outcome,[2],inactive
same,outcome,[4],inactive
same,outcome,[5],inactive
same,outcome,[6],inactive
same,outcome,[7],inactive
same,outcome,[8],inactive
same,outcome,[9],inactive
same,outcome,[10],inactive
same,outcome,[11],inactive
same,outcome,[12],inactive
same,outcome,[14],inactive
same,AC50,[15],20.2 µM (active)
same,AC50,[16],5.79 µM (active)
